This is an account of results in PubChem BioAssay (NCI).

A short description of assay [1]: NCI Yeast Anticancer Drug Screen. Data for the rad50 strain (AID 155).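 Also: 0% = growth of vehicle-only cultures of the same strain.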 As to conditions: S. cerevisiae rad50 strain growth inhibition, hits give high values. In short, it runs like this:
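Compounds were tested on a yeast strain with an engineered DNA damage repair alteration; the reported value is growth inhibition normalised to vehicle treatment.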

The nature of assay [2]: NCI Yeast Anticancer Drug Screen. Data for the mec2-1 strain (AID 157). The following applies: S. cerevisiae mec2-1 strain, hits give high values. In short, it runs like this:
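Mutant yeast (mec2-1) grown with compound; growth inhibition relative to vehicle control reported.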

Assay [3] is described as follows: NCI Yeast Anticancer Drug Screen. Data for the sgs1 mgt1 strain (AID 161).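 Also: 0% = growth of cultures given vehicle only.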 As to conditions: S. cerevisiae sgs1 mgt1 strain, hits give high values. In short, it runs like this:
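Yeast cells carrying a defined DNA-repair defect were exposed to test compounds. Growth inhibition was measured relative to vehicle-treated controls.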

Assay [4] in a line: NCI Yeast Anticancer Drug Screen. Data for the cln2 rad14 strain (AID 165).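 Also: 0% = growth equal to vehicle treated cultures.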 The following applies: S. cerevisiae cln2 rad14 strain, hits give high values. In short, it runs like this: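 Readout is yeast growth inhibition versus vehicle-treated controls, using a strain with cln2 and rad14 alterations exposed to compound.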
Assay [5] is described as follows: NCI Yeast Anticancer Drug Screen. Data for the bub3 strain (AID 167). As to conditions: S. cerevisiae bub3 mutant strain, hits give high values. In short, it runs like this:
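Growth of a checkpoint-deficient yeast mutant is measured after compound exposure. Values represent inhibition relative to vehicle.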

The nature of assay [6]: NCI Yeast Anticancer Drug Screen. Data for the mlh1 rad18 strain (AID 175). The following applies: S. cerevisiae mlh1 rad18 strain growth inhibition, hits give high values. In short, it runs like this:
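Genetically defined yeast (DNA repair-deficient) exposed to compounds; growth inhibition determined relative to vehicle.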

The mark [7] stands for this setting: at 5.0 µM (retest, dose inferred, filed as 0.5).
Setting [8] is: at 50.0 µM (retest, dose inferred, filed as 5.0).

The panel holds about 79,000 compounds, 15% with a hit somewhere; the sample as a whole holds those more often. A number with no mark means an inactive call. The source made the active and inactive calls. Rule as the data show it: active = growth inhibition above about 70%; inactive = the rest.

As for `CC(C)n1nnc2c3ccccc3c3ccccc3c21`, the growth inhibition in assay [1] (setting [7]) was 3%; in assay [1] (setting [8]) it was 11%; in assay [1] (at 50.0 µM), -7.5%; in assay [2] (setting [7]) it was 5%; in assay [2] (setting [8]), -1%; in assay [2] (at 50.0 µM), 4.1%. In addition, the growth inhibition in assay [3] (setting [7]) was -2%; in assay [3] (setting [8]), 6%; in assay [3] (at 50.0 µM) it was 11.8%; in assay [4] (setting [7]) it was 15%; in assay [4] (setting [8]), 19%; in assay [4] (at 50.0 µM) it was -1.25%. Moreover, the growth inhibition in assay [5] (setting [7]) is 14%; in assay [5] (setting [8]), 12%; in assay [5] (at 50.0 µM), 5.9%; in assay [6] (setting [7]) it was -10%; in assay [6] (setting [8]), 15%; in assay [6] (at 50.0 µM), 0%.

Consider `CCN=C(N)Nc1nc(-c2ccc(Cl)cc2)cs1`, for which the growth inhibition in assay [1] (setting [7]) is 10%; in assay [1] (setting [8]) it was 99% (active); in assay [1] (at 50.0 µM), 98.8% (active); in assay [2] (setting [7]) it was 0%; in assay [2] (setting [8]) it was 99% (active); in assay [2] (at 50.0 µM), 96.8% (active). Further, the growth inhibition in assay [3] (setting [7]) was 8%; in assay [3] (setting [8]) it was 99% (active); in assay [3] (at 50.0 µM) it was 91.8% (active); in assay [4] (setting [7]) it was 9%; in assay [4] (setting [8]), 99% (active); in assay [4] (at 50.0 µM) it was 76.3% (active). Moreover, the growth inhibition is 7% in assay [5] (setting [7]); 98% (active) in assay [5] (setting [8]); 96.3% (active) in assay [5] (at 50.0 µM); 9% in assay [6] (setting [7]); 99% (active) in assay [6] (setting [8]); 96.8% (active) in assay [6] (at 50.0 µM).

With `Cc1c(Cl)c(Cl)cc([N+](=O)[O-])c1Cl`, the growth inhibition in assay [1] (setting [7]) was 41%; in assay [1] (setting [8]), 49%; in assay [1] (at 50.0 µM) it was 24.9%; in assay [2] (setting [7]), 51%; in assay [2] (setting [8]), 45%; in assay [2] (at 50.0 µM), 37.6%. The growth inhibition is -5% in assay [3] (setting [7]); 15% in assay [3] (setting [8]); 46% in assay [3] (at 50.0 µM); 31% in assay [4] (setting [7]); 47% in assay [4] (setting [8]); -6.9% in assay [4] (at 50.0 µM). Further, the growth inhibition in assay [5] (setting [7]) was 11%; in assay [5] (setting [8]), 38%; in assay [5] (at 50.0 µM), 52.4%; in assay [6] (setting [7]), 25%; in assay [6] (setting [8]), 46%; in assay [6] (at 50.0 µM), 19.4%.

As for `CC(C)c1ncc(-c2ccccc2)cc1-c1ccccc1`, the growth inhibition is -2% in assay [1] (setting [7]); 93% (active) in assay [1] (setting [8]); 95.7% (active) in assay [1] (at 50.0 µM); -3% in assay [2] (setting [7]); 96% (active) in assay [2] (setting [8]); 97.5% (active) in assay [2] (at 50.0 µM). The growth inhibition in assay [3] (setting [7]) is -1%; in assay [3] (setting [8]), 94% (active); in assay [3] (at 50.0 µM), 97.7% (active); in assay [4] (setting [7]), 2%; in assay [4] (setting [8]) it was 86% (active); in assay [4] (at 50.0 µM), 78.8% (active). Besides, the growth inhibition in assay [5] (setting [7]) is 6%; in assay [5] (setting [8]), 95% (active); in assay [5] (at 50.0 µM), 98.5% (active); in assay [6] (setting [7]), -7%; in assay [6] (setting [8]), 95% (active); in assay [6] (at 50.0 µM), 96% (active).

For the compound `NNC(=O)c1ccccc1SSc1ccccc1C(=O)NN`, the growth inhibition is 82% (active) in assay [1] (setting [7]); 99% (active) in assay [1] (setting [8]); 99.3% (active) in assay [1] (at 50.0 µM); 81% (active) in assay [2] (setting [7]); 99% (active) in assay [2] (setting [8]); 99.7% (active) in assay [2] (at 50.0 µM). The growth inhibition in assay [3] (setting [7]) is 74% (active); in assay [3] (setting [8]), 99% (active); in assay [3] (at 50.0 µM), 99.7% (active); in assay [4] (setting [7]) it was 51%; in assay [4] (setting [8]), 99% (active); in assay [4] (at 50.0 µM), 98.7% (active). In addition, the growth inhibition in assay [5] (setting [7]) is 98% (active); in assay [5] (setting [8]) it was 99% (active); in assay [5] (at 50.0 µM), 99.1% (active); in assay [6] (setting [7]), 71% (active); in assay [6] (setting [8]), 99% (active); in assay [6] (at 50.0 µM), 99.4% (active).

For the compound `CC(=O)N1C(c2[nH]c3ccccc3c2Cc2ccccc2)CCN1c1ccccc1` (stereo not given), the growth inhibition in assay [1] (setting [7]) was -27%; in assay [1] (setting [8]) it was 94% (active); in assay [1] (at 50.0 µM) it was 84.9% (active); in assay [2] (setting [7]) it was -14%; in assay [2] (setting [8]) it was 98% (active); in assay [2] (at 50.0 µM), 87% (active). Besides, the growth inhibition is -20% in assay [3] (setting [7]); 94% (active) in assay [3] (setting [8]); 88.3% (active) in assay [3] (at 50.0 µM); -12% in assay [4] (setting [7]); 96% (active) in assay [4] (setting [8]); 85.7% (active) in assay [4] (at 50.0 µM). Moreover, the growth inhibition in assay [5] (setting [7]) is -18%; in assay [5] (setting [8]), 96% (active); in assay [5] (at 50.0 µM), 87.5% (active); in assay [6] (setting [7]), -27%; in assay [6] (setting [8]), 95% (active); in assay [6] (at 50.0 µM), 83.8% (active).

Consider `COC12C(COC(N)=O)C3=C(C(=O)C(C)=C(N)C3=O)N1CC1C2N1C(=O)c1ccc(Cl)c(Cl)c1` (stereo not given), for which the growth inhibition in assay [1] (setting [7]) was 32%; in assay [1] (setting [8]), 93% (active); in assay [1] (at 50.0 µM) it was 82.2% (active); in assay [2] (setting [7]), 29%; in assay [2] (setting [8]), 96% (active); in assay [2] (at 50.0 µM) it was 85.3% (active). In addition, the growth inhibition is 12% in assay [3] (setting [7]); 95% (active) in assay [3] (setting [8]); 89.2% (active) in assay [3] (at 50.0 µM); 11% in assay [4] (setting [7]); 94% (active) in assay [4] (setting [8]); 80.5% (active) in assay [4] (at 50.0 µM). The growth inhibition in assay [5] (setting [7]) was 22%; in assay [5] (setting [8]), 95% (active); in assay [5] (at 50.0 µM), 83.8% (active); in assay [6] (setting [7]) it was 37%; in assay [6] (setting [8]) it was 95% (active); in assay [6] (at 50.0 µM) it was 88% (active).

On to `C=C(C)/C([O-])=N/[N+](C)(C)CC(O)CCCCCCCCCCCC` (stereo not given), for which the growth inhibition in assay [1] (setting [7]) is 34%; in assay [1] (setting [8]), 98% (active); in assay [1] (at 50.0 µM) it was 91.7% (active); in assay [2] (setting [7]), 32%; in assay [2] (setting [8]) it was 99% (active); in assay [2] (at 50.0 µM) it was 91.5% (active). The growth inhibition is 60% in assay [3] (setting [7]); 99% (active) in assay [3] (setting [8]); 92.2% (active) in assay [3] (at 50.0 µM); 57% in assay [4] (setting [7]); 99% (active) in assay [4] (setting [8]); 90.3% (active) in assay [4] (at 50.0 µM). The growth inhibition was 67% in assay [5] (setting [7]); 99% (active) in assay [5] (setting [8]); 91.5% (active) in assay [5] (at 50.0 µM); 31% in assay [6] (setting [7]); 98% (active) in assay [6] (setting [8]); 90.2% (active) in assay [6] (at 50.0 µM).

Regarding `COc1ccc2nc(NC(=O)Nc3c(Cl)cccc3Cl)sc2c1`, the growth inhibition in assay [1] (setting [7]) was 13%; in assay [1] (setting [8]), 99% (active); in assay [1] (at 50.0 µM), 98.4% (active); in assay [2] (setting [7]), -3%; in assay [2] (setting [8]), 99% (active); in assay [2] (at 50.0 µM) it was 99.3% (active). Moreover, the growth inhibition is 20% in assay [3] (setting [7]); 99% (active) in assay [3] (setting [8]); 99% (active) in assay [3] (at 50.0 µM); 15% in assay [4] (setting [7]); 98% (active) in assay [4] (setting [8]); 97.6% (active) in assay [4] (at 50.0 µM). Further, the growth inhibition in assay [5] (setting [7]) is 2%; in assay [5] (setting [8]), 99% (active); in assay [5] (at 50.0 µM), 98.7% (active); in assay [6] (setting [7]) it was 30%; in assay [6] (setting [8]), 98% (active); in assay [6] (at 50.0 µM) it was 98.3% (active).

Consider `CCC(=O)Oc1c(Cl)cc(Cl)c(Cl)c1Cl`, for which the growth inhibition in assay [1] (setting [7]) is 4%; in assay [1] (setting [8]), 56%; in assay [1] (at 50.0 µM), 43.4%; in assay [2] (setting [7]), 6%; in assay [2] (setting [8]), 59%; in assay [2] (at 50.0 µM), 14.2%. The growth inhibition in assay [3] (setting [7]) was 2%; in assay [3] (setting [8]) it was 79% (active); in assay [3] (at 50.0 µM) it was 48.1%; in assay [4] (setting [7]), -3%; in assay [4] (setting [8]), 30%; in assay [4] (at 50.0 µM) it was 5.45%. Moreover, the growth inhibition in assay [5] (setting [7]) is -3%; in assay [5] (setting [8]), 54%; in assay [5] (at 50.0 µM), 14.2%; in assay [6] (setting [7]), 16%; in assay [6] (setting [8]) it was 90% (active); in assay [6] (at 50.0 µM), 74.3% (active).
